These entries were drawn from the full list.
aSyn UTR act = Activators via SNCA 5'UTR binding, MLPCN; alpha-synuclein 5'UTR reporter, activators screen; activity score, % (tested at 7.5 µM), hits read low; actives 7.1% (n = 300,000); in the data active = activity score below about -60%
Starred values were filed as active, the others as inactive.

SMILES | aSyn UTR act
CCOc1ccc(NC(=O)c2ccc(NC(=O)COC(=O)Cc3ccc(OC)cc3)cc2)cc1 | -93*
Cc1c(OCC(=O)NC2CC(C)(C)NC(C)(C)C2)ccc2c1oc(=O)c1ccccc12 | -107*
COc1cccc(N=c2oc3ccccc3cc2-c2nc3ccccc3[nH]2)c1 | -80*
O=Nc1c(-c2ccccc2)cc2ccccn12 | -211*
COc1ccc(NC(=O)c2cc(C)nn2-c2ccccc2)cc1 | -73*
Fc1ccccc1NC(=S)NCCc1ccccc1 | -118*
CC(=O)n1cc(N(C(=O)CCl)c2ccc(C)cc2)c2ccccc21 | 89
O=C(c1cc(-c2cccc(O)c2)on1)N1CCCC1 | -106*
Cc1[nH]c2ccc(C(=O)NC3CCC(C)CC3)cc2c1C (stereo not given) | -148*
O=[N+]([O-])c1cc2c(cc1/C=N/Nc1nc(Nc3ccccc3)nc(N3CCCCC3)n1)OCO2 | -63*
CC[C@@H](C)[C@H](CNC)NC[C@@H](Cc1cccc2ccccc12)NCCc1cccc(C(F)(F)F)c1 | 125
Cc1cccnc1NC(=O)c1sc2ccccc2c1Cl | -70*
Cc1cccc(CN2C(=O)/C(=C\c3ccc(C(=O)NCCCN4CCN(C)CC4)cc3)Oc3ccccc32)c1 | 95
N=c1c2c(-c3ccccc3)c(-c3ccccc3)n(Cc3ccccc3)c2ncn1CCO | 61
Cn1nc(OC(=O)Nc2ccccc2)cc1C(F)(F)F | -123*
Cc1ccc2[nH]c(C)c(/C=N/Nc3nc4ccccc4s3)c2c1 | -140*
Nn1c(COc2ccccc2)nc2ccccc2c1=O | -70*
N#C/C(=C\C=C\c1ccccc1[N+](=O)[O-])C(=O)NC1CCCCC1 | -132*
COc1nc(NC2CCCCC2)nc(NC(C)(C)C)n1 | -70*
O=C(Nc1ccc2oc(-c3ccncc3)nc2c1)c1cccs1 | -114*
COc1ccc(/C(C)=N/NC(=O)OC(C)(C)C)cc1[N+](=O)[O-] | -68*
COc1cc(/C=N/Nc2ccc(C(=O)O)cc2)cc(OC)c1OC | -148*
Cc1ccc(S(=O)(=O)Nc2cccc(-c3ccc(N4CCCCCC4)nn3)c2)cc1C | -117*
N#CC1=C(N)OC2=C(CCc3ccccc32)C1c1ccccc1 (stereo not given) | 70
Cc1ccc(/C=C2/SC(=S)N(CCCC(=O)Nc3ccc(O)cc3)C2=O)cc1 | 86
SMILES | aSyn UTR act
O=C(Nc1ccc(N2CCOCC2)cc1)c1cc2c(s1)CCCC2 | -69*
O=C(NNC(=O)c1ccc(F)cc1F)c1ccc2c(c1)OCO2 | -90*
O=C(NCCc1ccccc1F)c1cccc2cccnc12 | -147*
O=C(Nc1cccc2ccccc12)/C(Cl)=C/c1ccccc1 | -81*
c1ccc2cc(Sc3ncnc4c3oc3ccccc34)ccc2c1 | -71*
CC1CCc2c(C(=O)Nc3ccccn3)csc2C1 (stereo not given) | -116*
Oc1cccc(N2Cc3ccccc3C2)c1 | -82*
COc1ccc(-n2c(C)cc(/C=C3\SC(=S)NC3=O)c2C)cc1 | -152*
O=C(O)c1ccc(Cl)c(S(=O)(=O)Nc2ccc(OCc3ccccc3)cc2)c1 | -69*
COc1ccccc1OCCn1nnc2ccccc21 | -101*
COc1ccc(C(=O)NC(=O)COC(=O)c2ccc3ncsc3c2)cc1 | -82*
O=C(Nc1ccc(Br)cc1)c1ccc2c(c1)OCO2 | -174*
CCc1ccccc1NC(=O)c1cc(-c2ccc(OC)cc2)on1 | -77*
C/C(=N\NC(=O)c1sccc1C)c1cccnc1 | -200*
O=C(Cn1ncc(Cl)c(Cl)c1=O)N1CCOCC1 | -62*
CCn1c(/C=C/c2c[nH]c3ccccc23)nc2ccccc2c1=O | -176*
CCOC(=O)c1nc(NNC(=O)c2ccc([N+](=O)[O-])cc2)sc1C | 62
Cc1nn2c(-c3ccccc3)ccnc2c1-c1ccccc1 | -139*
COc1ccc(-c2csc(/C(C#N)=C/Nc3cc4oc5ccccc5c4cc3OC)n2)cc1 | 43
CCCN1CCC(=NNc2ccc(S(=O)(=O)N(CC)CC)cc2[N+](=O)[O-])CC1 | 79
O=C(Nc1ccc(OC(F)(F)F)cc1)c1cnccn1 | -195*
CCN1CCN(c2ccc(NC(=O)c3ccc(F)cc3)cc2Cl)CC1 | -94*
COc1ccc(C(=O)Nc2sc(C)c(-c3ccccc3)c2C#N)cc1OC | -92*
Cc1ccc(NC2c3ncccc3C(=O)N2c2ccccc2C)cc1C (stereo not given) | -168*
C(=N\Nc1nc2ccccc2s1)/c1ccc2c(c1)OCO2 | -190*
SMILES | aSyn UTR act
CC1=NN(C(N)=S)C(=O)C1N=Nc1cccc(C)c1 (stereo not given) | -75*
O=C(Nc1nc(-c2ccc3c(c2)OCO3)cs1)C1CC1 | -184*
CCOC(=O)c1sc(NC(=O)Nc2ccccc2F)nc1C | 70
COc1cc(OC)cc(C(=O)O/N=C(\N)c2cccc(C)c2)c1 | -81*
C=Cc1cccc(NC(=O)COc2ccccc2)c1 | -107*
COc1ccc(-c2c/c(=N\c3nc(-c4ccccc4)c(C)s3)c3ccccc3o2)cc1O | 75
Cc1ccc(/C=C(\C#N)c2nc3ccccc3[nH]2)s1 | -229*
Cc1c(Cl)ccc2sc(NC(=O)C3CC3)nc12 | -85*
COC(=O)c1ccccc1NC(=O)c1ccc2c(c1)CC(C)O2 (stereo not given) | -65*
Cc1c(NC(=O)c2ccccc2N)cccc1C(=O)O | -155*
Cc1ccc2nc(NC(=O)COC(=O)c3ccncc3)sc2c1 | -118*
CCCCCCC(=O)Nc1ccc(Cl)cn1 | -88*
COc1ccc(/C=N/NC(=O)c2nc(-c3ccccc3)n(-c3ccccc3)n2)c(O)c1 | 87
O=C(Nc1ccccc1)c1cc2ccc3ccccc3c2s1 | -90*
ClC1(Cl)CC1CSc1nc2ccccc2[nH]1 (stereo not given) | -77*
CCOC(=O)c1nn(-c2ccc3ccccc3c2)cc1O | -134*
Cc1ccc(/C=N/Nc2nnc(Cl)c3ccccc23)cc1 | -157*
Cc1onc(-c2ccccc2)c1C(=O)O/N=C(\N)c1ccc([N+](=O)[O-])o1 | -136*
Cc1ccc(OCC(=O)O/N=C(\N)c2ccncc2)cc1C | -129*
CCCCC[n+]1ccn(C2=C([O-])c3ccccc3C(=O)/C2=N\S(=O)(=O)c2ccc(Cl)cc2)c1 | 48
COc1ccc(Nc2ccc([N+](=O)[O-])cn2)cc1 | -120*
Cc1cc(OCC(=O)N(C)C2CCCCC2)cc(C)c1Cl | -68*
Cc1cccc(NC(=S)NCc2ccccn2)c1 | -77*
Cc1cc(N/N=C\c2ccccc2)nc(-c2ccccc2O)n1 | -138*
COC(=O)c1ccc(NC(=O)c2ccccc2SC)cc1 | -67*
SMILES | aSyn UTR act
Cc1c(C(=O)Nc2ccc(N3CCOCC3)cc2)oc2ccccc12 | -166*
COc1ccc(Nc2nc(N)nc(CSc3nccn3C)n2)cc1 | -87*
Cc1ccn(-c2ccc(NC(=O)c3cccs3)cc2)n1 | -63*
Cc1[nH]n(-c2ccc(Cl)cc2)c(=O)c1C=Nc1ccc(S(=O)(=O)N2CCOCC2)cc1 | -69*
COc1cccc(C(=O)O/N=C(\N)c2ccccn2)c1OC | -74*
CC(C)c1ccc(CNc2ccc3c(c2)ncn3C)cc1 | -206*
COCCNc1c(-c2cc3ccc(C)c(C)c3[nH]c2=O)nc2ccccn12 | -153*
CCOC(=O)c1ccc(NC(=O)c2ccnn2C)cc1 | -159*
COc1ccc2cnn(-c3ccc(OC(F)(F)F)cc3)c(=O)c2c1OC | -90*
O=C(/C=C/c1ccc(F)cc1)NCc1ccco1 | -75*
C/C(=N\NC(=O)c1cc(O)ccc1O)c1cccc(NC(=O)c2ccc(Cl)cc2)c1 | -99*
Cc1ccccc1C(=O)c1cccn1CC(=O)NCc1ccccc1Cl | -100*

Source: PubChem (Broad Institute)
